Source: PubChem BioAssay AID504329 (Southern Research Specialized Biocontainment Screening …, 2011)
About 1,000 (0.29%) of roughly 340,000 compounds were called active. Only a sample is shown. Potency and affinity values are given separately. A number with no mark means an inactive call. No stated cut-off is given here; in the data, inconclusive means inhibition above about 27% without an active follow-up result; inactive means below that.

test: H1N1 influenza NS1A inhibitors, functional cell based assay (AID 504329); conditions: percent inhibition, at 12.5 µM, stronger effect = higher value

Compound | inhibition
Cc1ccc(CCNC(=O)c2ccc(CS(=O)(=O)Cc3ccc(F)cc3)o2)cc1 | 2.69%
O=C(NNc1cccc([N+](=O)[O-])c1)/C(=C\c1cccnc1)NC(=O)c1ccccc1 | 9.25%
COc1cc(CN(CC(C)C)S(=O)(=O)c2ccccc2Br)cc(OC)c1 | -4.89%
Cc1ccc(NC(=O)c2cccc(S(=O)(=O)NCc3ccccc3)c2)nc1 | -4.84%
CCN(CC(=O)Nc1ccccc1OC)C(=O)CSCc1ccc(C)cc1 | 1.31%
COc1cc(-c2nc(CN3CCN(CC(C)C)C(=O)[C@@H]3C)c(C)o2)ccc1F | 8.73%
COc1ccccc1N1CCN(Cc2ccccc2)CC1 | -11.8%
CCNc1ccccc(-c2ccc3ccccc3n2)c1=O | -10%
CC(=O)N(C)c1ccc(N2CCOCC2)c2c1C(=O)c1ccccc1C2=O | 16.8%
O=C1C=C(N2CCOCC2)c2ccccc2C1=O | -1.26%
CC(=C1C(=O)c2ccccc2C1=O)N1CCN(Cc2ccccc2)CC1 | -9.47%
O=C1c2ccccc2-c2onc3ccc(NCc4ccco4)c1c23 | 26%
O=C(O/N=C/c1ccc(Br)cc1)c1ccc(F)cc1 | 5.19%
CCC(C)N(C(=O)COC(=O)CSc1ccc(C)c(C)c1)C1CCS(=O)(=O)C1 (configuration not stated) | -5.16%
COc1ccc2[nH]c(C(=O)NCc3ccccc3)cc2c1 | 15.2%
Clc1ccccc1-c1ccc2ncnc(NCc3cccs3)c2c1 | 9.25%
Cc1nc(N2CCCCC2)c2ccsc2n1 | -1.56%
Cc1ccc(CN2C(=O)C(=O)c3cc(C)ccc32)cc1 | 3.72%
CN1CCN(C(c2ccc(Cl)cc2)c2cc(Cl)c3cccnc3c2O)CC1 (configuration not stated) | 2.9%
CCN1CCN(C(c2ccc(C(F)(F)F)cc2)c2ccc3cccnc3c2O)CC1 (configuration not stated) | 16.8%
CN1CCN(C(c2ccc(F)cc2)c2ccc3cccnc3c2O)CC1 (configuration not stated) | 7.02%
Cc1ccc(C(c2cc(Cl)c3cccnc3c2O)N2CCN(C)CC2)cc1 (configuration not stated) | 5.08%
Oc1c(C(c2ccc(Cl)cc2)N2CCCC2)cc(Cl)c2cccnc12 (configuration not stated) | -6.42%
CN1CCN(C(c2ccccn2)c2cc(Cl)c3cccnc3c2O)CC1 (configuration not stated) | 14.5%
CCCCn1c(N)c(N(CCOC)C(=O)COC(=O)COc2c(C)cccc2C)c(=O)[nH]c1=O | -13%

Compound | inhibition
CC(C)(C)c1cc(NC(=O)CSc2nncs2)n(-c2ccccc2)n1 | 1.18%
Cc1cc(C(=O)NC(Cc2c[nH]c3ccccc23)C(=O)O)c(C)o1 (configuration not stated) | 1.37%
COc1ccc(S(=O)(=O)Nc2ccc3c(c2)N(C(C)=O)CCC3)cc1OC | 4.6%
O=C(CNS(=O)(=O)c1ccc(F)cc1)N1CCN(c2ccc(F)cc2)CC1 | -9.78%
COc1ccc(C(=O)c2sc(Nc3ccc(NC(C)=O)cc3)nc2C)cc1 | -2.13%
CN(C)c1ccc(/C=C2\CCCCC2=O)cc1 | 12.2%
CN(C)c1ccc(C=C2C=Cc3ccccc32)cc1 | 11.1%
COc1cc(C(=O)N=c2sccn2C)c([N+](=O)[O-])cc1OC | -1.77%
O=C(Cn1nnc(-c2ccccc2)n1)N1CCN(c2ccc(F)cc2)CC1 | 11.4%
S=C(NCc1ccccn1)Nc1ccc(Cl)c(Cl)c1 | 1.31%
CC(C)C(=O)NNC(=O)c1ccccn1 | -2.86%
COCCCNC(=S)NNC(=O)c1cccnc1 | -5.08%
Cc1cccc(NC(=O)NNC(=O)c2ccccn2)c1 | 0.66%
COCCCNC(=S)NNC(=O)c1csc(C)n1 | -15.3%
COc1ccc(C(=O)NNC(=O)c2ccccn2)cc1 | -9.69%
COC(=O)c1nc2n(n1)C(c1ccc(OC)c(OC)c1)C(C(=O)OC1CCCCC1)=C(C)N2 (configuration not stated) | 1.19%
Cc1nnc(NC2CCCCC2)[nH]c1=O | -4.74%
COc1ccc(NS(=O)(=O)c2ccc(C(=O)N3CCN(Cc4ccccc4)CC3)cc2)cc1 | 11.9%
Cc1onc(-c2c(F)cccc2Cl)c1C(=O)c1ccccc1 | 20%
O=C(NCC(c1ccco1)N1CCc2ccccc2C1)c1cccc([N+](=O)[O-])c1 (configuration not stated) | -12.3%
COc1ccccc1/C=C1\C(=O)NC(=S)N(c2ccccc2)C1=O | -27.6%
Cn1c(=O)c2c(nc(NCc3ccccc3)n2C)n(C)c1=O | 1.83%
O=C(Nc1csnn1)OCc1ccccc1 | -22.9%
Cc1[nH]c2ccccc2c1/C=N/O | -0.17%
Cc1[nH]c2ccccc2c1/C=N/n1cnnc1 | -3.32%

Compound | inhibition
O=C(c1cccc(S(=O)(=O)N2CCOCC2)c1)N(Cc1ccco1)Cc1cccs1 | 4.9%
Oc1ccccc1C=Nc1cccc2ccccc12 | -4.35%
Oc1ccccc1C=Nc1ccccc1-c1nc2ccccc2[nH]1 | 41.1%
Cc1ccc(Nc2cc(C)nc3c(C)cccc23)cc1 | -2.9%
O=S(=O)(NCc1cc(-c2ccccc2Cl)no1)c1ccc(Cl)cc1 | 0.63%
COc1ccc(CNc2nc3nc(C)cc(C)n3n2)cc1 | 1.24%
CSc1ncccc1C(=O)Nc1cccc(S(=O)(=O)N2CCCC2)c1 | -2.85%
O=C(COC(=O)c1ccccc1O)NNC(=O)c1ccc(Br)cc1 | 7.27%
O=C(C1CCN(Cc2nc(Cc3cccc(F)c3)no2)CC1)N1CCOCC1 | 7.26%
Cc1cccc(CSc2nn3c(=O)c(C)nnc3s2)c1 | -3.29%
Cc1ccc(NC(=O)CSc2nn3c(=O)c(C)nnc3s2)cc1Cl | 12.2%
Cc1nnc2sc(SCC(=O)Nc3ccc(Br)cc3)nn2c1=O | 24.3%
Cc1nnc2sc(SCc3cccc(Cl)c3)nn2c1=O | 2.99%
Cc1nnc2sc(SCc3ccc(Cl)cc3)nn2c1=O | -5.29%
Cc1nnc2sc(SCC(=O)Nc3nccs3)nn2c1=O | -3.22%
C=CC(C)(C)c1c(O)c(CC=C(C)C)c(O)c2c(=O)c3ccc(O)c(O)c3oc12 | 4.4%
O=C(Cc1cccc(C(F)(F)F)c1)OCC(=O)N1CCN(S(=O)(=O)c2ccc(Cl)cc2)CC1 | -3.3%
CCOc1ccc(NC(=O)C2CCCN2C(=O)NC2CCCCC2)cc1 (configuration not stated) | 3.03%
Cc1ccc2cc(CCNC(=O)C3CCCC3)c(=O)[nH]c2c1 | 9.32%
CCC(C)(C)NC(=O)C(c1ccc(OC)cc1)N(C(=O)CCC(=O)Nc1cc(C)on1)c1ccc2c(c1)OCCO2 (configuration not stated) | -4.61%
CNC(=O)c1[nH]cnc1C(=O)Nc1cccc(C)c1 | -8.44%
COc1ccc(OCC(=O)Nc2ccc3c(c2)nc(CCn2ccccc2=O)n3C)cc1 | 5.24%
CN1CCN(C(=O)c2ccc3ccccc3c2)CC1 | -18.4%
CN1CCN(C(=O)c2ccc3nc(-c4ccccc4)c(-c4ccccc4)nc3c2)CC1 | -4.76%
O=C(c1ccc(-c2ccccc2)cc1)N1CCN(c2ncccn2)CC1 | 20.6%

Compound | inhibition
Cc1cc(N2CCN(C)CC2)nc(-c2ccccc2O)n1 | 8.33%
Oc1cc(-c2ccc(N3CCCCC3)nc2)cc2cccnc12 | -0.13%
CC(C)(C)c1ccc(C(=O)N2CCNCC2)cc1 | -7.49%
Cc1[nH]c2ccccc2c1C(=O)C(=O)N1CC(C)OC(C)C1 (configuration not stated) | -0.55%
COc1ccc(NC(=O)CN(C)C(=O)C2CSC3(C)CCC(=O)N23)cc1 (configuration not stated) | -5.66%
O=C(CCNC(=O)N1CC(=O)Nc2ccccc21)Nc1ccc(Cl)cc1 | -4.42%
Cc1cc(C(=O)NN)c2cc(Br)ccc2n1 | -10.8%
O=C(c1ccc(F)cc1F)N1CCC(N2CCC(C(=O)N3CCOCC3)CC2)CC1 | 4.56%
CCOC(=O)C(=O)Nc1ccccc1C(=O)NCc1ccccc1 | -18.5%
CC(C)Cn1cnc2c(c1=N)C(c1ccccc1)C1=C(CC(C)(C)CC1=O)O2 (configuration not stated) | 0.81%
COc1ccc(C2C(C(=O)c3ccccc3)N3c4ccccc4C=CC3C2[N+](=O)[O-])cc1 (configuration not stated) | -12.1%
O=C(c1ccco1)[C@@H]1[C@@H]2C(=O)N(c3ccc(F)cc3)C(=O)[C@@H]2[C@H]2C=Cc3ccccc3N21 | 0.66%
Cc1cc(C)cc(N2C(=O)CCN(Cc3ccccc3)C2=O)c1 | 0.48%
Cc1c(N=C/C=C2\N(C)c3ccccc3C2(C)C)c(=O)n(-c2ccccc2)n1C | 1.39%
CC1=NN(c2ccccc2)C(=O)/C1=C/c1cccs1 | 24.1%
CC1=NN(c2ccccc2)C(=O)/C1=C/c1ccc(Cl)cc1 | 4.56%
CC1=NN(c2ccccc2)C(=O)/C1=C/C=C/C=C/N(C)C | 22.1%
CC1=NN(c2ccccc2)C(=O)/C1=C\C=C1\N(C)c2ccccc2C1(C)C | 25.6%
CC1=NN(c2ccccc2)C(=O)/C1=C/N(C)C | 12.1%
CC1=NN(c2ccccc2)C(=O)/C1=C/C=C/c1ccccc1 | 9.01%
CC1=NN(c2ccccc2)C(=O)/C1=C/c1cccc(C)c1 | -0.71%
CC(=O)Nc1cc(C)c2nc(NC(C)=O)sc2c1 | 8.68%
